Compound activity: PubChem, National Center for Advancing Translational Sciences (NCATS)
Abeta yeast res = compounds reversing amyloid beta toxicity in yeast; Potency, µM (series often up to 46.1 µM), most hits filed as activators; AID 1347071; yeast expressing A-beta42, growth rescue, OD600, 48 h; response scale: 0% DMSO, 100% iron-clioquinol control; 410,000 compounds, 0.063% hits; further: nearly all actives have a fitted effect of over 55% in size
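Growth rescue measured by 600 nm absorbance after 48 h yeast culture at 30 C with compound. Values normalized between DMSO and an equimolar ferric chloride plus clioquinol control.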
Mito fusion yeast = inhibitors of mitochondrial division or activators of mitochondrial fusion; Potency, µM (doses to about 46.1 µM), hits mostly activators; S. cerevisiae fusion-defective mutant growth rescue, CellTiterGlo 48 h; 320,000 compounds, 0.23% hits; further: nearly all actives have a fitted effect of over 45% in size
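Temperature-sensitive fusion-defective S. cerevisiae (e.g. fzo1-1, mgm1-5) were grown with compound in YPEG medium (3% ethanol, 3% glycerol) for 48 hours at 37C. Growth rescue was measured as viability by CellTiterGlo luminescence after 10 minutes at ambient.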
aSyn rescue = alpha-synuclein toxicity inhibition in yeast | 370,000 compounds, 0.14% hits | Yeast expressing alpha-synuclein, growth rescue, BacTiter-Glo, 24 h | Potency, µM (series often up to 46.1 µM), most hits filed as activators | AID 652106; further: nearly all actives have a fitted effect of over 65% in size
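Readout is rescue of growth in alpha-synuclein-expressing yeast, so inhibitors of toxicity appear as activators. Growth after 24 hr at 30 deg C in galactose medium is quantified by luminescence.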
FUS suppressor = suppressors of FUS proteinopathy in yeast. S. cerevisiae FUS-expressing, growth rescue, OD600, 24 h. Potency, µM (top dose mostly 76.6 µM), usual class: activators. 390,000 compounds, 0.24% hits; further: nearly all actives have a fitted effect of over 55% in size
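Yeast expressing FUS under galactose induction, OD 0.005 in 2% galactose medium; compounds in a dilution series, 24 h at 30C. Growth rescue by absorbance at 600 nm; CP55940 positive control, DMSO negative.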
TDP-43 yeast inh = TDP-43 toxicity inhibition in yeast; TDP-43 expressing yeast growth rescue, BacTiter-Glo, 24 h; Potency, µM (highest dose often 46.1 µM), actives largely listed as activators; 410,000 compounds, 1.8% hits; further: nearly all actives have a fitted effect of over 50% in size
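Yeast cells expressing TDP-43 under galactose induction are exposed to compounds for 24 hr at 30 deg C. BacTiter-Glo luminescence measures growth, so protective compounds score as activators.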
Hits are given with their value; . = inactive; ? = inconclusive; / = not tested or not shown; [ ] = another dose, or the depositor's remark. Compounds with a hit are over-represented: about 2.2% of the library has one in this group of screens. The call rests on the fitted dose curve; in most records, active means well fitted curve in the direction sought with a large enough effect; inconclusive means small, poorly fitted or top-dose-only effect, or another doubt; inactive means no such curve, though single readings can be large; an effect the other way counts as inactive or inconclusive.

SMILES	Abeta yeast res	Mito fusion yeast	aSyn rescue	FUS suppressor	TDP-43 yeast inh
O=C(NCCc1csc(-c2cccnc2)n1)c1c(F)cccc1F	.	.	.	.	.
O=C(O)/C=C/C(=O)Nc1ccccc1-c1ccccc1NC(=O)/C=C/C(=O)O	.	.	.	.	.
COc1ccc(Cl)cc1C1=CC(=O)C[C@H](c2ccc(F)cc2)C1	.	?	.	.	13µM
CCc1nnc(SCc2nc(-c3cccc(Cl)c3)oc2C)c2cc3sc(C)cc3n12	.	/	/	.	.
O=S1(=O)c2ccc(N3CCC[C@@H]3CO)cc2O[C@H]2CCN1C2	/	/	/	.	/
COC(=O)[C@]12C[C@H](CC(=O)N3CCCCC3)C(=O)N(CCC3=CCCCC3)C1=C[C@H](C(C)C)O[C@@H]2C1CC1	/	/	/	.	/
CCCN(C(=O)c1sc2nc3n(c(=O)c2c1C)CCCC3)c1ccccc1C	.	/	/	.	.
COC(=O)[C@H](C)NC(=O)Nc1cccc(C(F)(F)F)c1	.	.	.	.	.
CCCCCCCCN1C(=O)[C@@H](CC(=O)N2CCSCC2)C[C@@]2(C(=O)OC)C1=C[C@H](C(C)C)O[C@@H]2C1CC1	/	/	/	4.5µM	/
CC(=O)Nc1cccc(-c2csc(Nc3ccc(Cl)cn3)n2)c1	.	.	.	.	22.4µM
c1ccc2c(c1)OCC(c1csc3ncnc(N4CCOCC4)c13)O2 (stereo not given)	.	.	.	.	.
Cc1cc(-c2ccc(C)c(S(=O)(=O)NCCc3ccc(S(N)(=O)=O)cc3)c2)on1	.	.	.	.	.
N#C/C(=C\c1ccc(OC(F)F)cc1)C(=O)N1CCCCC1	.	.	13µM	.	?
N#Cc1ccc(S(=O)(=O)N2CCN(CC(=O)NCC3(N4CCOCC4)CCCCC3)CC2)cc1	.	.	.	.	.
COc1cc(C(O)c2nc(-c3cccc(C#N)c3)cs2)ccc1F (stereo not given)	.	/	?	.	10µM
COc1ccc(OCC(O)CNc2ccc(Br)cc2)cc1 (stereo not given)	.	.	.	.	11µM
COc1ccc(CN(C)C(=S)Nc2ccc(Cl)cc2)cc1	11.2µM	.	.	.	.
CCC(=NCc1ccc(Cl)c(Cl)c1)c1nc(-c2ccco2)oc1O	.	?	.	.	14µM
CCn1cc(Br)c(C(=O)Nc2ccc(F)c(Cl)c2)n1	.	.	.	.	11.2µM
COc1cc(-c2nc(Cn3nnc(C(=O)Nc4ccc(C)cc4C)c3C)c(C)o2)cc(OC)c1OC	.	/	/	.	.
O=C(NCCc1csc(-c2ccccc2)n1)c1c(F)cccc1F	.	.	.	.	20µM
Cc1cccc(OCCSCc2nc3ccccc3[nH]2)c1	.	.	.	.	.
Cc1cc(NC(=O)COc2ccc(Cl)cc2Cl)n(-c2ccccc2)n1	.	.	.	.	.
Cc1ccc(OCc2ccccc2Br)c([N+](=O)[O-])n1	.	.	.	.	10µM
O=c1c2ccccc2n(Cc2ccco2)n1[C@@H](Cc1ccccc1)Cn1cc(-c2ccc(-c3ccccc3)cc2)nn1	/	/	/	17.8µM	/
SMILES	Abeta yeast res	Mito fusion yeast	aSyn rescue	FUS suppressor	TDP-43 yeast inh
Clc1ccc(Nc2c3c(nc4ncnn24)CCC3)cc1	.	.	.	.	17.8µM
COCc1cc(N2CCOCC2)nc(SCc2ccc(Cl)cc2)n1	10µM	.	.	.	.[0.397 µM]
CNc1ccc(/C=C2\C=Cc3ccccc32)cc1Cl	/	/	.	/	/
COc1ccc(-c2cnc3c(NC=O)cc(-c4cccc(NS(C)(=O)=O)c4)cn23)cc1OC	.	/	.	?	.
Cc1cc(C)c(S(=O)(=O)NCCc2cc3c(C)ccc(C)c3[nH]c2=O)c(C)c1	.	/	/	.	.
CN(C)c1ccc(/C=C\C=C/c2ccnc3ccccc23)cc1	/	/	.	/	/
N#C/C(=C\c1ccc(Cl)cc1)C(=O)Nc1cccnc1	13µM	.	.	.	.[1.82 µM]
Cc1ccccc1NC(=O)c1cccc(S(=O)(=O)Nc2cccc(C(=O)O)c2)c1	.	.	.	.	.
Clc1cccc(N2CCN(Cc3nnc(-c4ccccc4)o3)CC2)c1	.	?	.	.	11µM
CC(OC(=O)CCc1c[nH]c2ccccc12)C(=O)c1ccccc1 (stereo not given)	.	.	.	.	35.5µM
Cc1ccc(-c2nc3scc(CCNC(=O)c4cccc(Br)c4)n3n2)cc1	.	/	/	.	11.2µM
CCCCC1=CC2=C(c3ccco3)C(=O)C(C)(OC(=O)c3ccc(OC)cc3)C(=O)C2=CN1Cc1ccc(OC)cc1 (stereo not given)	/	.	/	/	/
Cc1ccc(C(=O)O/N=C(\N)c2ccccn2)cc1	.	.	.	.	?
Cc1ccc(N=Nc2ccc(O)c3ncccc23)cc1	?	.	?	.	.
COc1cccc(C(O)c2nc(-c3ccc4ccccc4c3)cs2)c1 (stereo not given)	.	/	?	?	22µM
Cc1c(Cl)cccc1NS(=O)(=O)c1ccc(NS(=O)(=O)c2ccc3c(c2)OCCO3)cc1	.	/	/	22µM	.
O=C(Cn1nc(-c2ccccc2)ccc1=O)Nc1ccc(N2CCN(C(=O)c3cccs3)CC2)cc1	.	.	.	8.91µM	.
Cc1ccc(NCc2cccn2-c2nnc(N3CCC(C(=O)NCCc4ccc(Cl)cc4)CC3)s2)cc1	?	/	/	?	35µM
Cc1ccc(CNC(=O)c2sc3nc(-c4ccc(F)cc4)ccc3c2N)cc1	.	/	/	25µM	.
O=[N+]([O-])c1ccc(S(=O)(=O)NCC2CC3CCC2C3)cc1 (stereo not given)	.	.	.	.	.
Cc1nc(NC2CCCC2)c2nnn(Cc3ccccc3)c2n1	/	/	/	.	/
Nc1nc(SCc2ccc(F)cc2)ns1	?	.	.	.	12.6µM
COc1cccc(-c2nc(N3CCN(C)CC3)c3ccccc3n2)c1O	.	.	.	.	.
S=C(N/N=C/c1ccco1)NC1CC2CCC1C2 (stereo not given)	?	.	.	.	14µM
Cc1ccc(Nc2c3c(nc4nncn24)CCC3)cc1C	.	/	/	.	?
SMILES	Abeta yeast res	Mito fusion yeast	aSyn rescue	FUS suppressor	TDP-43 yeast inh
c1ccc(-c2ccccc2OCCCN2CCOCC2)cc1	.	20µM	.	.	.
Cc1nc(-c2ccc(S(=O)(=O)Nc3cc(F)ccc3F)cc2)co1	.	.	.	.	.
Cn1cc(Br)c(C(=O)N/N=C/c2cccc(OC3CSC3)c2)n1	.	?	.	/	?
O=C1CSC(c2ccc(F)cc2)N1c1nc2ccccc2s1 (stereo not given)	.	12.6µM	.	.	.
NS(=O)(=O)c1cccc(NC(=O)COC(=O)c2cc(Cl)ccc2[N+](=O)[O-])c1	.	.	.	.	.
CCOc1cc(/C=N/NC(=O)COc2ccc(Cl)cc2)ccc1OS(=O)(=O)c1ccccc1	.	12.6µM	.	.	.
O=C(Nc1ccc(Br)cc1Cl)c1cnn2c1NC(=C1CC1)C=C2C(F)F	/	/	.	/	/
O=S(=O)(c1cccc2nonc12)N1CCN(c2ccccc2F)CC1	.	.	.	.	.
Cc1ccc2nc(N3CCN(c4ccccc4F)CC3)c(C=O)c(=O)n2c1	.	.	.	.	16µM
Cc1csc2nc(-c3cccc(NC(=O)c4ccccc4Cl)c3)cn12	.	/	.	?	20µM
O=C(c1cc[n+]([O-])cc1)N1CCCC(N2CCN(c3cccc(C(F)(F)F)c3)CC2)C1 (stereo not given)	.	?	.	/	.
Cc1ccc(-c2nc3ccccc3o2)cc1NC(=O)C(C)Oc1ccccc1 (stereo not given)	/	/	.	/	/
